# Experimental data: the supplement of paper PMC8728848
# Shown is part of a subset that was picked to be rich in the strongest signals.
# Tests used:
# Assay in all cases: glycan array binding signal (z-score within array); higher = stronger binding
# Settings in all cases: glycan notation: IUPAC condensed, linker removed
# [1] = molecular target: Fuc(a1-2)Gal(b1-3)GlcNAc
# How it was run: (§1)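 The Consortium for Functional Glycomics database supplied 3228 glycan arrays, of which those lacking an available protein sequence were dropped. The binding signal, a within-array Z-score, was averaged across arrays of the same protein sequence and across linkers. Negative scores can be read as non-binding.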
# [2] = molecular target: Fuc(a1-2)Gal(b1-4)GlcNAc(b1-3)Gal(b1-4)GlcNAc
# How it was run: as §1
# [3] = molecular target: Fuc(a1-2)[Gal(a1-3)]Gal(b1-4)Glc
# How it was run: as §1
# [4] = molecular target: Fuc(a1-2)[GalNAc(a1-3)]Gal(b1-4)GlcNAc(b1-3)Gal(b1-4)GlcNAc
# How it was run: as §1
# [5] = molecular target: Fuc(a1-2)[GalNAc(a1-4)]Gal(b1-4)GlcNAc
# How it was run: as §1
# [6] = molecular target: Gal(a1-2)Gal
# How it was run: as §1
# [7] = molecular target: Gal(a1-3)Gal(b1-4)[Fuc(a1-3)]GlcNAc(b1-2)Man(a1-3)[Gal(a1-3)Gal(b1-4)[Fuc(a1-3)]GlcNAc(b1-2)Man(a1-6)]Man(b1-4)GlcNAc(b1-4)GlcNAc
# How it was run: as §1
# [8] = molecular target: Gal(b1-3)[Fuc(a1-4)]GlcNAc(b1-2)Man(a1-3)[Gal(b1-3)[Fuc(a1-4)]GlcNAc(b1-2)Man(a1-6)]Man(b1-4)GlcNAc(b1-4)[Fuc(a1-6)]GlcNAc
# How it was run: as §1
# [9] = molecular target: Gal(b1-4)GalNAc(a1-3)[Fuc(a1-2)]Gal(b1-4)GlcNAc
# How it was run: as §1
# [10] = molecular target: Gal(b1-4)Glc6S
# How it was run: as §1
# [11] = molecular target: Gal(b1-4)GlcNAc(b1-2)Man(a1-3)[Man(a1-6)]Man(b1-4)GlcNAc(b1-4)GlcNAc
# How it was run: as §1
# [12] = molecular target: Gal(b1-4)GlcNAc(b1-2)Man(a1-6)Man(b1-4)GlcNAc(b1-4)GlcNAc
# How it was run: as §1
# [13] = molecular target: Gal(b1-4)GlcNAc(b1-3)Gal(b1-4)GlcNAc(b1-3)Gal(b1-4)GlcNAc
# How it was run: as §1
# [14] = molecular target: Gal(b1-4)GlcNAc(b1-6)Gal(b1-4)GlcNAc(b1-6)GalNAc
# How it was run: as §1
# [15] = molecular target: Gal3S(b1-4)Glc6S
# How it was run: as §1
# [16] = molecular target: Gal3S(b1-4)GlcNAc6S
# How it was run: as §1
# [17] = molecular target: GalNAc(a1-3)GalNAc
# How it was run: as §1
# [18] = molecular target: GalNAc(b1-3)Gal
# How it was run: as §1
# [19] = molecular target: GalNAc(b1-3)GalNAc
# How it was run: as §1
# [20] = molecular target: GlcNAc(b1-3)Gal(b1-4)GlcNAc(b1-3)Gal(b1-4)GlcNAc
# How it was run: as §1
# [21] = molecular target: GlcNAc(b1-4)GlcNAc(b1-4)GlcNAc
# How it was run: as §1
# [22] = molecular target: Man(a1-2)Man(a1-2)Man(a1-6)[Man(a1-3)]Man
# How it was run: as §1
# [23] = molecular target: Man(a1-2)Man(a1-3)[Man(a1-2)Man(a1-6)]Man
# How it was run: as §1
# [24] = molecular target: Man(a1-2)Man(a1-3)[Man(a1-6)]Man(a1-6)[Man(a1-2)Man(a1-3)]Man(b1-4)GlcNAc(b1-4)GlcNAc
# How it was run: as §1
# [25] = molecular target: Man(a1-2)Man(a1-6)[Man(a1-3)]Man(a1-6)[Man(a1-2)Man(a1-2)Man(a1-3)]Man(b1-4)GlcNAc(b1-4)GlcNAc
# How it was run: as §1
# [26] = molecular target: Man(a1-3)[Man(a1-6)]Man(a1-6)[Man(a1-2)Man(a1-3)]Man(b1-4)GlcNAc(b1-4)GlcNAc
# How it was run: as §1
# [27] = molecular target: Man(a1-3)[Man(a1-6)]Man(a1-6)[Man(a1-3)]Man(b1-4)GlcNAc(b1-4)GlcNAc
# How it was run: as §1
# [28] = molecular target: Man(a1-3)[Man(a1-6)]Man(b1-4)GlcNAc(b1-4)GlcNAc
# How it was run: as §1
# [29] = molecular target: Neu5Ac(a2-3)Gal(b1-3)[Fuc(a1-4)]GlcNAc(b1-3)Gal(b1-3)[Fuc(a1-4)]GlcNAc
# How it was run: as §1
# [30] = molecular target: Neu5Ac(a2-3)Gal(b1-3)[Neu5Ac(a2-6)]GalNAc
# How it was run: as §1
binder,measurement,setting,value
PP2A1 (Arabidopsis thaliana) (protein) MFRNQDSKYLIPVQKEAPPVTTLPMKASTVKSPHNCEAILRDADPPISLSSVNLSEQLRSGVFLKPKKQIKYWVDERNSNCFMLFAKNLSITWSDDVNYWTWFTEKESPNENVEAVGLKNVCWLDITGKFDTRNLTPGIVYEVVFKVKLEDPAYGWDTPVNLKLVLPNGKEKPQEKKVSLRELPRYKWVDVRVGEFVPEKSAAGEITFSMYEHAAGVWKKGLSLKGVAIRPKQHHHHHH,glycan array binding signal (z-score),[1],-0.319
same,glycan array binding signal (z-score),[2],-0.347
same,glycan array binding signal (z-score),[3],-0.572
same,glycan array binding signal (z-score),[4],-0.018
same,glycan array binding signal (z-score),[5],-0.398
same,glycan array binding signal (z-score),[6],-0.291
same,glycan array binding signal (z-score),[7],-0.011
same,glycan array binding signal (z-score),[8],1.34
same,glycan array binding signal (z-score),[9],-0.498
same,glycan array binding signal (z-score),[10],0.116
same,glycan array binding signal (z-score),[11],2.93
same,glycan array binding signal (z-score),[12],0.362
same,glycan array binding signal (z-score),[13],-0.223
same,glycan array binding signal (z-score),[14],0.051
same,glycan array binding signal (z-score),[15],0.405
same,glycan array binding signal (z-score),[16],0.165
same,glycan array binding signal (z-score),[17],-0.698
same,glycan array binding signal (z-score),[18],-0.293
same,glycan array binding signal (z-score),[19],-0.497
same,glycan array binding signal (z-score),[20],-0.708
same,glycan array binding signal (z-score),[21],2.52
same,glycan array binding signal (z-score),[22],0.03
same,glycan array binding signal (z-score),[23],0.174
same,glycan array binding signal (z-score),[24],3.07
same,glycan array binding signal (z-score),[25],2.69
same,glycan array binding signal (z-score),[26],2.97
same,glycan array binding signal (z-score),[27],3.55
same,glycan array binding signal (z-score),[28],2.85
same,glycan array binding signal (z-score),[29],0.594
same,glycan array binding signal (z-score),[30],0.432
